Screening results: PubChem, National Center for Advancing Translational Sciences (NCATS)
A selection: hits, their analogues and other compounds. The true share with any hit is near 0.45%.
aGlu spleen mod = inhibitors or activators of human alpha-glucosidase in spleen homogenate; actives 0.006% (n = 240,000); Potency, µM (series often up to 79.9 µM), without a hit: at the highest dose activity change, negative = inhibition, usual class: inhibitors; human spleen homogenate, 4-MU-alpha-glucoside fluorescence; P10253; AID 2112;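 also: potency is read from the fitted curve at half-maximal effect; 0% = enzyme with vehicle and -100% = no enzyme basal signal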
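Human spleen homogenate (1 ug) incubated with compounds and 1 mM 4-methylumbelliferyl-alpha-D-glucopyranoside in pH 5.0 citrate/phosphate buffer, 37 C, 40 min. Stopped at pH 10; 4-MU fluorescence (Ex 365/Em 440 nm); AC50 by Hill fit.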
Menin-MLL FL inh = displaces fluorescein MLL peptide from human menin; Fluorescence polarization, fluorescein-MLL peptide displacement from menin; FP activity change, % at 61.4 µM; 290,000 tested, under 10 active; active = well fitted curve in the direction sought with a large enough effect in the polarisation, not every such curve was filed as active; inconclusive = small, poorly fitted or top-dose-only effect, or effect the other way, or a change in a side signal; inactive = no such curve, though single readings can be large or run the other way; the % refers to the polarisation; also: % of control where 0% means no effect
GAA inh = alpha-glucosidase (human) inhibition | P10253 | AID 1466 | Potency, µM (titrated, usually from 76.9 µM), without a hit: top-dose activity change, negative = inhibition, usual class: inhibitors | actives 0.005% (n = 200,000) | purified human GAA, 4-MU-alpha-glucoside fluorescence;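 also: potency is read from the fitted curve at half-maximal effect; plate controls were uninhibited enzyme wells for no effect and no-enzyme background for full effect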
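Fluorescence at Ex 365/Em 440 nm from 4-methylumbelliferone reported enzyme activity after 20 min at room temperature. Reactions used 4 nM enzyme and 400 uM substrate at pH 5.0; curves fitted with the Hill equation.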
GAA glycogen mod = inhibitors or activators of human alpha-glucosidase glycogen cleavage | P10253 | recombinant GAA, glycogen substrate, Amplex Red glucose oxidase fluorescence | Potency, µM (series often up to 76.4 µM), without a hit: at the top dose activity change, negative = inhibition, most hits filed as inhibitors | actives 0.38% (n = 300,000);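 also: potency is read from the fitted curve at half-maximal effect; 0% = full enzyme reaction and -100% = no-enzyme basal signal; the screen sought inhibitors and activators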
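Recombinant human alpha-glucosidase (4 nM final) hydrolysed bovine liver glycogen (30 ug) for 40 min at 37 C in pH 5.0 citrate/phosphate with 0.01% Tween-20. Released glucose detected by glucose oxidase/Amplex Red, Ex 573/Em 610 nm. Compounds up to 77 uM; AC50 from Hill fits.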
Menin MLL FP TR = inhibitors of human menin-MLL interaction, mutant MLL peptide; O00255; Menin + Texas Red MLL mutant peptide, fluorescence polarization; Potency, µM (titrated, usually from 61.6 µM), without a hit: top-dose FP activity change, negative = inhibition, most hits filed as inhibitors; actives 0.23% (n = 270,000); AID 1768; active = well fitted inhibition curve with a large enough effect in the polarisation, with a control signal flat, not every such curve was filed as active; inconclusive = small, poorly fitted or top-dose-only effect, or effect the other way, or a change in a side signal; inactive = no such curve, though single readings can be large or run the other way; the % refers to the polarisation; also: potency is read from the fitted curve at half-maximal effect; % of control where 0% means no effect
CXXC DNA block = inhibitors of human MLL CXXC domain-DNA interaction | MLL-CXXC / FITC-HOXA9 DNA fluorescence polarization | Q03164 | actives 0.037% (n = 290,000) | Potency, µM (top dose mostly 115 µM), for the others: at the highest dose activity change, negative = inhibition, actives largely listed as inhibitors | AID 2662; active = well fitted inhibition curve with a large enough effect in the polarisation, with a control signal flat, not every such curve was filed as active; inconclusive = small, poorly fitted or top-dose-only effect, or effect the other way, or a change in a side signal; inactive = no such curve, though single readings can be large or run the other way; the % refers to the polarisation; also: potency is read from the fitted curve at half-maximal effect
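Fluorescence polarization: 7 uM MLL-CXXC (stock) preincubated 5 min with compounds, then 50 nM fluorescein-HOX-A9 DNA (stock) added; 30 min ambient. Buffer 50 mM Tris-HCl pH 7.5, 50 mM NaCl, 1 mM DTT, 0.05% BSA.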
The depositor's hits bear a star; ? = inconclusive; . = no result shown; [ ] = remark or other dose. Unless noted, calls follow the shape of the dose curve; as a rule, active = well fitted curve in the direction sought with a large enough effect; inconclusive = small, poorly fitted or top-dose-only effect, or another doubt; inactive = no such curve, though single readings can be large; an effect the other way counts as inactive or inconclusive.

SMILES | aGlu spleen mod | Menin-MLL FL inh | GAA inh | GAA glycogen mod | Menin MLL FP TR | CXXC DNA block
Cc1ccn2c(Nc3ccc4c(c3)OCO4)c(-c3ccco3)nc2c1 | . | . | . | 5µM* | . | .
Cc1c(O)ccc2c1OCO2 | 2%[17.4 µM] | 1[11.7 µM] | . | . | 14%[11.7 µM] | .
COc1cc(/C=C2\NC(=S)N(C)C2=O)ccc1O | 10% | ? | ? | 10µM* | 43% | ?
O=C(NC1CCCCC1)N1CCN(C2CCCCC2)CC1 | 10% | 0 | -6% | 3% | -6% | 5%
CCC(=Nc1ccccc1O)C1=C(O)CC(c2ccccc2)CC1=O (stereo not given) | -4% | 8 | . | 13µM* | . | -1%
COc1cc(/C=N/NC(=O)NC2CCCCC2)ccc1O | 2% | 3 | . | 25µM* | . | 0%
Cc1ccc(N2C(=O)C3Sc4[nH]c(=O)sc4C(c4ccccc4)C3C2=O)cc1 (stereo not given) | 1% | 4 | 4% | 31µM* | 40% | -3%
CC(=O)Nc1ccc(S(=O)(=O)Nc2nc3ccccc3nc2Nc2ccccc2)cc1 | 2% | 6 | 0% | -5% | ? | 8%
Cc1ccc(C)c(NNC(N)=S)c1 | -4% | 3 | -6% | 9.9µM* | -1% | 3%
c1cc(CNc2ccc(N3CCOCC3)cc2)ccn1 | 0% | 3 | -3% | 16% | -14% | 0%
CCc1nnc(NC(=O)c2cc(=O)c3cc(C)ccc3o2)s1 | . | . | . | 14%[76.3 µM] | . | .
C/C(=C\C(=O)c1ccc(C)o1)Nc1ccc2c(c1)OCO2 | -3% | 5 | 3% | 28µM* | 0% | 1%
CNc1nc2c3ccccc3n(C(C)=O)c2s1 | 5% | 4 | 0% | 25µM* | 4% | 1%
CC(C)C(c1nnnn1Cc1ccc(F)cc1)N1CCN(c2ccc(O)cc2)CC1 (stereo not given) | 7% | -1 | 14% | 7µM* | 4% | 36%
CC(=O)/C(=N/Nc1ccccc1C)N1CCOCC1 | -3% | -3 | -4% | 13µM* | -3% | 2%
CCCOc1ccc(C2c3c(-c4ccccc4O)n[nH]c3C(=O)N2CCCOCC)cc1OCC (stereo not given) | . | . | . | -19%[76.3 µM] | . | .
CS(=O)(=O)n1nc(-c2ccc(Cl)cc2)nc1N | -5% | 0 | 3% | 21% | 4% | -14%
O=C(NC(=S)N1CCN(c2ccc(O)cc2)CC1)c1cccs1 | -2% | -1 | . | 10µM* | . | -17%
COC(=O)C(N)Cc1ccc(O)cc1 (stereo not given) | -1% | -1 | 3% | 5% | -1% | 8%
CCOc1ccc(N2Nc3n[nH]c(N)c3N2)cc1 | -14% | 3 | -8% | 22µM* | ? | -10%
CCOc1c(Br)cc(CNc2ccc(N3CCN(C(C)=O)CC3)cc2)cc1OC | -1% | 2 | . | 32µM* | . | 9%
COc1ccc(/C=C/c2nc(C#N)c(N3CCCCC3)o2)cc1OC | . | . | . | -1%[76.3 µM] | . | .
COc1ccc(NCc2cc(=O)[nH]c3ccccc23)cc1 | . | -21 | . | ? | 40µM* | 21%
COc1ccc2c(c1)c(C(=O)O)c(C)n2-c1ccccc1 | -1% | 1 | . | 5% | . | 2%
CC(C)NCC(O)Cn1c2c(c3ccccc31)CCc1c-2cnn1-c1ccccc1 (stereo not given) | -6% | -3 | -8% | 31µM* | ? | 3%
SMILES | aGlu spleen mod | Menin-MLL FL inh | GAA inh | GAA glycogen mod | Menin MLL FP TR | CXXC DNA block
CC(=C/c1ccccc1)/C=N/n1c(-c2ccco2)n[nH]c1=S | -1% | -15 | -15% | 25µM* | ? | 9%
Cc1ccc(NC(=O)CSc2ccc(-c3cccs3)nn2)cc1Cl | . | . | . | 11%[76.3 µM] | . | .
COc1ccc(CNC(=O)CCc2c(C)nc3c(c2C)c(=O)n(C)c(=O)n3C)cc1 | . | . | . | -15%[76.3 µM] | . | .
C/C(CCN1CCCc2nc(C)c(C)cc21)=N\O[C@@H](C)c1cn([C@@H]2COC[C@@H]2O)nn1 | -5%[17.4 µM] | -4[11.7 µM] | . | . | 1%[11.7 µM] | .
COc1ccc(CC(=O)N(Cc2nc(-c3ccc(C)cc3)no2)C(C)C)cc1 | . | . | . | 13%[76.3 µM] | . | .
O=c1[nH]c(CN2CCN(c3ccccc3)CC2)nc2scc(-c3ccccc3)c12 | 4% | 29 | 3% | -1% | 1% | 9%
COc1cccc(N2C(=O)CC(N3CCc4ccccc43)C2=O)c1 (stereo not given) | -6% | -2 | -1% | 40µM* | -10% | ?
CC(C)=NO[C@@H](C)c1cn([C@@H]2COC[C@@H]2O)nn1 | -1%[17.4 µM] | 0[11.7 µM] | . | . | 19%[11.7 µM] | .
CCOC(=O)C(C(C)=O)c1c(Br)c(O)c(O)c2c(C(=O)c3ccc(C)cc3)coc12 (stereo not given) | -13% | 2 | -10% | 32µM* | 13% | -4%
O=C(NC(=S)N1CCN(c2ccc(F)cc2)CC1)c1cccs1 | 2% | 0 | -2% | -10% | 34% | -1%
O=c1[nH]c2ccccc2c2nc3ccccn3c12 | -2% | -3 | -24% | 0% | ? | -17%
Cc1ccc(C(=O)Nc2ccc3c(c2)OCO3)o1 | -4% | 2 | -14% | 2% | -1% | -4%
CCNC(=O)Cc1c(OC)ccc2cc(Br)ccc12 | 7% | 0 | 2% | -3% | -12% | -12%
CCOC(=O)C1=C(CN2CCN(c3cccc(OC)c3)CC2)NC(=O)NC1c1ccc(OC)cc1 (stereo not given) | . | . | . | -7%[76.3 µM] | . | .
Cc1ccc(C#CC2C=CC(Oc3ccc4c(c3)OCO4)C(CO)O2)c(C)c1 (stereo not given) | 3%[17.4 µM] | -4[11.7 µM] | . | . | 2%[11.7 µM] | .
O=C(CSc1ccc2ccccc2c1)N1CCN(c2ccc(O)cc2)CC1 | -3% | -3 | . | 16µM* | . | -5%
N#Cc1sc2nc(-c3cccs3)cc(-c3ccccc3)c2c1N | 5% | ? | -6% | 4% | 13µM* | 17%
Fc1ccc(Nc2nc3ccccc3c3nncn23)c(Cl)c1 | . | . | . | 13%[76.3 µM] | . | .
CCCc1ccc(C(=O)NNc2cccc(C)c2)cc1 | -4% | 0 | . | 16µM* | . | 9%
Cc1noc(C)c1C(=O)N1CCC2(CC1)CN(c1ncccn1)C2 | 3% | 5 | . | . | 3% | .
Cc1ccc(-n2c(=O)[nH]c3cc(C(=O)NCc4ccccc4)ccc3c2=O)cc1 | . | . | . | 1%[76.3 µM] | . | .
CCCn1c(SCc2nc(-c3ccccc3OCC)no2)nnc1-c1ccc(Cl)cc1 | . | . | . | -14%[76.3 µM] | . | .
